Among the data in PubChem BioAssay AID1014 (NMMLSC, 2008) are inhibition of mean fluorescence and inhibition of percent positive cells values, retold here.

Calls of active or inactive are those of the source. No stated cut-off is given here; in the data, active means inhibition of mean fluorescence above about 33%; inactive means the rest.

A short description of this assay: blockers of bacterial quorum-sensing reporter fluorescence – flow cytometry, SAR analogs, SAR follow-up (AID 1014).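 Further: Staphylococcus aureus RN6390 with RNAIII-GFP reporter stimulated by AIP; bacteria incubated with compound for 3 hours at 37 °C.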 Conditions: at 20 µM, stronger effect = higher value; inhibition of percent positive cells: measured here: percent reporter-positive cells.

Consider `CN=C1NC(=O)CC(C(=O)Nc2ccc3ccccc3c2)S1` (centres undefined), for which the inhibition of mean fluorescence was -1.7% (inactive) and the inhibition of percent positive cells was -0.3%.

Consider `CC(C)c1ccc(NC(=O)C(c2cc3c(cc2[N+](=O)[O-])OCO3)N2CCCCC2)cc1` (centres undefined), for which the inhibition of mean fluorescence was 29% (inactive) and the inhibition of percent positive cells is -0.2%.

In the case of `CN(C)c1ccc(Nc2c(C(=O)O)cc([N+](=O)[O-])cc2[N+](=O)[O-])cc1`, the inhibition of mean fluorescence is 10.4% (inactive) and the inhibition of percent positive cells was 5.2%.

For the compound `CC(=O)c1cc2c(cc1NC(=O)CN1CCOCC1)OCO2`, the inhibition of mean fluorescence was -26.1% (inactive) and the inhibition of percent positive cells was -1%.

Turning to `O=C(O)c1ccccc1Nc1ccccc1C(=O)O`, the inhibition of mean fluorescence was 5.8% (inactive) and the inhibition of percent positive cells was -0.5%.

For the compound `Cc1ccccc1Nc1c(F)c(F)c(F)c(F)c1C(=O)O`, the inhibition of mean fluorescence is -18.8% (inactive) and the inhibition of percent positive cells is -1.9%.

For `O=C(NC1CCCCC1)C(c1cc2c(cc1[N+](=O)[O-])OCO2)N1CCN(c2ccccc2)CC1` (centres undefined), the inhibition of mean fluorescence is -34.9% (inactive) and the inhibition of percent positive cells was found to be 0.3%.

As for `CCN1CCN(C(CNC(=O)c2ccc(F)cc2)c2cccnc2)CC1` (centres undefined), the inhibition of mean fluorescence is -8.8% (inactive) and the inhibition of percent positive cells was -0.6%.

Regarding `O=C(NCC(c1cccnc1)N1CCN(c2ccccc2F)CC1)C1CC1` (centres undefined), the inhibition of mean fluorescence was -8.8% (inactive) and the inhibition of percent positive cells was -0.7%.

Turning to `COc1ccc(OC)c(C(=O)c2coc3ccc(O)cc23)c1`, the inhibition of mean fluorescence is -21.9% (inactive) and the inhibition of percent positive cells turned out to be 0%.

Take `CC1CC(C)CN(C(C(=O)Nc2ccc(C(C)C)cc2)c2ccc3c(c2)OCO3)C1` (centres undefined): the inhibition of mean fluorescence is 19.3% (inactive) and the inhibition of percent positive cells is -1.5%.

`Cc1nnc(N2CCCC(C(=O)Nc3ccc4c(c3)OCO4)C2)c2nn(-c3ccccc3)c(C)c12` (centres undefined): the inhibition of mean fluorescence was -10.1% (inactive) and the inhibition of percent positive cells is 0%.

With `COc1ccc(C2C(C(=O)Nc3ccc4c(c3)OCO4)c3ccccc3C(=O)N2C2CCCCC2)cc1` (centres undefined), the inhibition of mean fluorescence is 8% (inactive) and the inhibition of percent positive cells is 0.6%.

Turning to `CCN1CCN(C(C(=O)NC2CCCC2)c2cc3c(cc2[N+](=O)[O-])OCO3)CC1` (centres undefined), the inhibition of mean fluorescence is -8.6% (inactive) and the inhibition of percent positive cells was -0.6%.

Take `O=C(NCC(c1cccnc1)N1CCc2ccccc21)c1ccc(F)c(F)c1` (centres undefined): the inhibition of mean fluorescence was 19.9% (inactive) and the inhibition of percent positive cells was -0.3%.

For `COc1ccc(Nc2ccccc2C(=O)O)cc1`, the inhibition of mean fluorescence is 0.6% (inactive) and the inhibition of percent positive cells is -2.8%.

Turning to `N#Cc1c(NC(=O)COC(=O)CN2C(=O)c3ccccc3C2=O)sc2c1CCCC2`, the inhibition of mean fluorescence was -2.3% (inactive) and the inhibition of percent positive cells was -0.2%.

Turning to `CCc1c(C(=O)c2ccccc2)oc2c(C)c3oc(=O)cc(C)c3cc12`, the inhibition of mean fluorescence was -0.6% (inactive) and the inhibition of percent positive cells is -1.3%.

For the compound `Cc1oc2ccc(O)cc2c1C(=O)OC(C)C`, the inhibition of mean fluorescence is -11.3% (inactive) and the inhibition of percent positive cells was 0.1%.

With `COc1c(F)c(F)c(C(=O)O)c(Nc2ccccc2C)c1F`, the inhibition of mean fluorescence is 9.6% (inactive) and the inhibition of percent positive cells was -0.2%.

On to `N#Cc1c(NC(=O)COc2ccccc2)sc2c1CCCC2`, for which the inhibition of mean fluorescence was -5% (inactive) and the inhibition of percent positive cells is 2.5%.

With `Cc1ccc(S(=O)(=O)c2nnn3c2nc(Nc2cc(C)cc(C)c2)c2ccccc23)cc1`, the inhibition of mean fluorescence is -4% (inactive) and the inhibition of percent positive cells was -1.1%.

With `Cc1cccc(Nc2c(F)c(F)c(F)c(F)c2C(=O)O)c1`, the inhibition of mean fluorescence was -16.8% (inactive) and the inhibition of percent positive cells was -0.2%.

Turning to `O=C(NCC(c1cccnc1)N1CCN(c2ccc(F)cc2)CC1)c1ccccc1` (centres undefined), the inhibition of mean fluorescence is 10% (inactive) and the inhibition of percent positive cells was -0.2%.

Regarding `CC1CCN(c2c(NCC3CCC(C(=O)NCc4ccc5c(c4)OCO5)CC3)c(=O)c2=O)CC1` (centres undefined), the inhibition of mean fluorescence was -24.3% (inactive) and the inhibition of percent positive cells was -0.6%.

`O=C(NCC(c1cccnc1)N1CCN(c2ccccc2)CC1)c1cccs1` (centres undefined): the inhibition of mean fluorescence was 47.7% (active) and the inhibition of percent positive cells was 1.1%.

For the compound `O=C(NCC(c1cccnc1)N1CCN(Cc2ccccc2)CC1)c1ccccc1` (centres undefined), the inhibition of mean fluorescence was 12.3% (inactive) and the inhibition of percent positive cells was -0.4%.

Take `CC(=O)c1cc2c(cc1NC(=O)CN1CCN(C(c3ccccc3)c3ccccc3)CC1)OCO2`: the inhibition of mean fluorescence is 38.7% (active) and the inhibition of percent positive cells was determined as 0.4%.

`O=C(O)c1ccccc1NC(c1ccccc1)c1ccc(Cl)cc1` (centres undefined): the inhibition of mean fluorescence was 59.8% (active) and the inhibition of percent positive cells was found to be 0.2%.

As for `COc1ccc(S(=O)(=O)c2nnn3c2nc(Nc2ccccc2C)c2ccccc23)cc1`, the inhibition of mean fluorescence is -17.1% (inactive) and the inhibition of percent positive cells is 0.4%.

In the case of `O=C(NCC(c1cccnc1)N1CCc2ccccc21)c1cccc(F)c1` (centres undefined), the inhibition of mean fluorescence is 6.5% (inactive) and the inhibition of percent positive cells is -2%.

As to `CC1CCN(C(=O)Cn2cc(SCC(=O)Nc3ccc4c(c3)OCO4)c3ccccc32)CC1`, the inhibition of mean fluorescence is -4.6% (inactive) and the inhibition of percent positive cells is -0.2%.

Take `CC1CCN(C(C(=O)NC2CCCCC2)c2cc3c(cc2[N+](=O)[O-])OCO3)CC1` (centres undefined): the inhibition of mean fluorescence was 6% (inactive) and the inhibition of percent positive cells is 0.7%.

As to `CCOC(=O)c1c(-c2ccc(OC)cc2)oc2ccc(O)cc12`, the inhibition of mean fluorescence is -20.8% (inactive) and the inhibition of percent positive cells was 0.1%.

As for `CCOC(=O)c1cnc2c(OC)cccc2c1Nc1ccccc1C(=O)O`, the inhibition of mean fluorescence was -42.9% (inactive) and the inhibition of percent positive cells is -1.1%.

Consider `Nc1c(Nc2ccccc2C(=O)O)c2ccccc2oc1=O`, for which the inhibition of mean fluorescence is 0% (inactive) and the inhibition of percent positive cells is -2.2%.

Regarding `CCOC(=O)c1c(C)oc2cc(Br)c(O)c(Br)c12`, the inhibition of mean fluorescence was 55.9% (active) and the inhibition of percent positive cells is 0.7%.
